Results as given in PubChem BioAssay.
Calls of active or inactive are those of the source.

What was measured:
[1] = test system: Human papillomavirus type 1a protein E7 (residues 44-93); assay: HPV1a E7 fragment binders on microarrays, primary screen, biochemical, small-molecule microarray, residues 44-93, 635 nm fluorescence (AID 1108); settings: small-molecule microarray binding, fluorescence 635 nm; higher = more signal;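 further: E7 fragment applied at 1 µg/mL in TBST for 1 h at 4 C; score combines spot fluorescence with its signal to noise ratio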
[2] = modulators of HCV replicon luciferase signal, primary screen, HCV replication inhibitor project, Huh7 cells, luciferase reporter (AID 1109); settings: 48 h, higher = more signal;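 further: huh7 hepatoma cells harbouring a luciferase neomycin HCV replicon reporter; luciferase luminescence as measure of HCV replicon replication; test concentration not given here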
[3] = target: Left-right determination factor 2 (Homo sapiens) (UniProt O00292); assay: LEFTY2 binders on small-molecule microarrays, primary screen, biochemical, small-molecule microarray, 635 nm fluorescence scan (AID 1110); settings: LEFTY2 binding, higher = more signal
[4] = target: Calmodulin-1 (Homo sapiens) (UniProt P0DP23); assay: CALM1 binders on microarrays, EGTA buffer, profiling panel, biochemical, small-molecule microarray, Cy5-labelled CALM1 (AID 1111); settings: Cy5-CALM1 binding fluorescence, higher = more signal;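 further: labelled calmodulin applied in Tris saline Tween buffer holding calcium plus EGTA and DTT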
[5] = target: Calmodulin-1 (Homo sapiens) (UniProt P0DP23); assay: calcium-bound CALM1 binders on microarrays, profiling panel, artefact control for SMM control-protein annotation, biochemical, small-molecule microarray, Cy5-labelled CALM1, plus calcium (AID 1112); settings: Cy5-CALM1 binding fluorescence, higher = more signal;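 further: score merges spot fluorescence with signal to noise from triplicate slides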
[6] = small-molecule microarray binders of probe aWnt5a, primary screen, biochemical, biotinylated probe, 635/667 nm fluorescence (AID 1113); settings: higher = more signal;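 further: score merges 667 nm fluorescence intensity with signal-to-noise per printed feature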
[7] = small-molecule microarray binders of probe aShh, primary screen, biochemical, biotinylated probe, 635/667 nm fluorescence (AID 1114); settings: higher = more signal;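 further: probe is biotin-labelled aShh protein from a stem cell growth factor screen; measures binding of labelled protein to compounds printed on the slide; score merges feature fluorescence at 667 nm with signal-to-noise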
[8] = small-molecule microarray binders of probe aNog, primary screen, biochemical, biotinylated probe, 635/667 nm fluorescence (AID 1115); settings: higher = more signal;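 further: probe is biotinylated aNog protein used at 0.15 µg/mL for 1 h at 4 C; z-score combines 667 nm fluorescence of each spot with its signal to noise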
[9] = target: Torsin-1A-interacting protein 1 (Homo sapiens) (UniProt Q5JTV8); assay: LAP1 binders from COS7 cell lysate, primary screen, small-molecule microarray, 635/667 nm fluorescence (AID 1116); settings: COS7-hLAP1 lysate binding, 635 nm fluorescence, higher = more signal
[10] = target: Alpha-bungarotoxin (Bungarus multicinctus) (UniProt P60615); assay: alpha-bungarotoxin binders on microarray, profiling panel, artefact control for SMM control protein annotation, biochemical, small-molecule microarray, Alexa647 label, 635/667 nm fluorescence (AID 1117); settings: alpha-BTX-A647 binding fluorescence, higher = more signal
[11] = target: Albumin (Bos taurus) (UniProt P02769); assay: bovine serum albumin binders on microarray, profiling panel, artefact control for SMM control protein annotation, biochemical, small-molecule microarray, Alexa647 label, 635/667 nm fluorescence (AID 1118); settings: BSA-A647 binding, fluorescence 635 nm, higher = more signal;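 further: score merges 667 nm emission intensity and signal-to-noise per printed compound spot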
[12] = small-molecule microarray binders of probe aXIP, primary screen, biochemical, NeuroSMM set, 635/667 nm fluorescence (AID 1119); settings: higher = more signal, called active from +8 up or from −8 down;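 further: probe is the protein aXip251-270 applied at 1 µg/mL to compound-printed slides; binding of probe to printed compounds measured as 667 nm fluorescence plus signal to noise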
[13] = small-molecule binders of probe aNOTCH3, primary screen, biochemical, small-molecule microarray, 635/667 nm fluorescence (AID 1120); settings: higher = more signal;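 further: probe is a biotin-tagged antibody raised against NOTCH3 rather than NOTCH3 protein; score merges spot fluorescence near 667 nm with spot signal to noise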
[14] = small-molecule binders of probe aNOTCH2, primary screen, biochemical, small-molecule microarray, 635/667 nm fluorescence (AID 1121); settings: higher = more signal;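 further: score merges feature fluorescence read at 667 nm with its signal to noise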
[15] = target: Carbonic anhydrase 2 (Homo sapiens) (UniProt P00918); assay: CAII small-molecule binders, profiling panel, biochemical, small-molecule microarray, Alexa647-labelled CAII (AID 1122); settings: CAII-A647 binding fluorescence, higher = more signal
[16] = COS7 lysate on small-molecule microarray, probe aHis, 635 nm (AID 1123); settings: COS7 cell lysate, fluorescence, higher = more signal;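 further: z-score combines 667nm fluorescence intensity with signal-to-noise per printed compound spot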
[17] = compound binding in COS7 lysate, probe aLAP1, primary screen, cell lysate, small-molecule microarray (AID 1124); settings: probe aLAP1, fluorescence, higher = more signal;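 further: lysate comes from COS7 cells expressing LAP1 and is applied at 0.3 µg/mL; score merges spot fluorescence near 667 nm with signal-to-noise over triplicate slides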
[18] = test system: Sam68 (KHDRBS1); assay: Sam68 small-molecule binders, primary screen, biochemical, small-molecule microarray, 635 nm fluorescence (AID 1125); settings: small-molecule microarray binding, higher = more signal;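 further: score merges 667 nm channel intensity with signal to noise over triplicate slides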
[19] = test system: Chordin-like protein 2 (CHRDL2); assay: CHRDL2 small-molecule binders, primary screen, biochemical, small-molecule microarray, 635 nm fluorescence (AID 1126); settings: small-molecule microarray binding, fluorescence 635 nm; higher = more signal;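 further: printed compound slides probed with Chrdl2 protein at 4 µg/mL for 1 h at 4 C; score merges 667 nm emission intensity with signal to noise over three replicate slides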
[20] = target: Concanavalin-A (Canavalia ensiformis) (UniProt P02866); assay: ConA small-molecule binders, primary screen, artefact control for SMM control protein annotation, biochemical, small-molecule microarray, Alexa647 label, 635 nm (AID 1127); settings: ConA-A647 binding fluorescence, higher = more signal;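 further: z combines 667 nm emission intensity with signal-to-noise across three replicate slides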
Sequence of Concanavalin-A (Canavalia ensiformis) (P02866 whole entry, looked up): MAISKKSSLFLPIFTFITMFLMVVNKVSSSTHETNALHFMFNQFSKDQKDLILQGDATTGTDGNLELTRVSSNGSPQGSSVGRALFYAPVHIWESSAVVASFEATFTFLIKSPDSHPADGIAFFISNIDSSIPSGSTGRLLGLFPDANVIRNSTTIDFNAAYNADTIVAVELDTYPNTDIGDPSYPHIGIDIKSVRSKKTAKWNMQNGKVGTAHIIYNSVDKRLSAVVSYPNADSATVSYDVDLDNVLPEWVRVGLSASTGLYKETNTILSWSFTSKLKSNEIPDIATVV

Sequence of Torsin-1A-interacting protein 1 (Homo sapiens) (Q5JTV8 whole entry, looked up): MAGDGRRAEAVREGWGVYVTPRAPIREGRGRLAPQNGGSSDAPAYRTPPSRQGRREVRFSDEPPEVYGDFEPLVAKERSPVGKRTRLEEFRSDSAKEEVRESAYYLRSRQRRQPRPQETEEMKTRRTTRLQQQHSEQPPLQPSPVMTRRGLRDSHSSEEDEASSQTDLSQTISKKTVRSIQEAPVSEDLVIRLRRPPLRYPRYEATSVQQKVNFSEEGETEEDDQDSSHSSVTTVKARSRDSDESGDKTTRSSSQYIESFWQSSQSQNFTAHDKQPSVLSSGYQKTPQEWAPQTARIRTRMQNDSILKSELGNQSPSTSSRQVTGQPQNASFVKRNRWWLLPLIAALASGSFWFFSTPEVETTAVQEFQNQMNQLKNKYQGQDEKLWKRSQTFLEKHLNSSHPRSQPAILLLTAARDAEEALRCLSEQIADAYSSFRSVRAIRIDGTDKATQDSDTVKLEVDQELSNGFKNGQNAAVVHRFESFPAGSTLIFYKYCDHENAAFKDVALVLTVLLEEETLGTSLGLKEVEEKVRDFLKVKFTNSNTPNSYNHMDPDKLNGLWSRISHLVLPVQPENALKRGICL
Sequence of Alpha-bungarotoxin (Bungarus multicinctus) (P60615 whole entry, looked up): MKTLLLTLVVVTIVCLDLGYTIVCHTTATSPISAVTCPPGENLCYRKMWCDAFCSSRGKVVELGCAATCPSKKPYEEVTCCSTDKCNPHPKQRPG
Sequence of Left-right determination factor 2 (Homo sapiens) (O00292 whole entry, looked up): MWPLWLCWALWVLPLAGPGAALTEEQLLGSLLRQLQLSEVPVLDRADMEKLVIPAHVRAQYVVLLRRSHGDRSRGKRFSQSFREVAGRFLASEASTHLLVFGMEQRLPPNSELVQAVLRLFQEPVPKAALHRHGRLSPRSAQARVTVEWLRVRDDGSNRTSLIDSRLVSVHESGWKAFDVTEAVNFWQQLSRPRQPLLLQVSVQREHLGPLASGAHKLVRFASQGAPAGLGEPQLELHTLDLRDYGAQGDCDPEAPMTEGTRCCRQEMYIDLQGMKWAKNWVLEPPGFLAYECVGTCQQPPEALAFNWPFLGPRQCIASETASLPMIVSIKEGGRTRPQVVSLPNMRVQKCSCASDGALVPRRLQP
Sequence of Albumin (Bos taurus) (P02769 whole entry, looked up): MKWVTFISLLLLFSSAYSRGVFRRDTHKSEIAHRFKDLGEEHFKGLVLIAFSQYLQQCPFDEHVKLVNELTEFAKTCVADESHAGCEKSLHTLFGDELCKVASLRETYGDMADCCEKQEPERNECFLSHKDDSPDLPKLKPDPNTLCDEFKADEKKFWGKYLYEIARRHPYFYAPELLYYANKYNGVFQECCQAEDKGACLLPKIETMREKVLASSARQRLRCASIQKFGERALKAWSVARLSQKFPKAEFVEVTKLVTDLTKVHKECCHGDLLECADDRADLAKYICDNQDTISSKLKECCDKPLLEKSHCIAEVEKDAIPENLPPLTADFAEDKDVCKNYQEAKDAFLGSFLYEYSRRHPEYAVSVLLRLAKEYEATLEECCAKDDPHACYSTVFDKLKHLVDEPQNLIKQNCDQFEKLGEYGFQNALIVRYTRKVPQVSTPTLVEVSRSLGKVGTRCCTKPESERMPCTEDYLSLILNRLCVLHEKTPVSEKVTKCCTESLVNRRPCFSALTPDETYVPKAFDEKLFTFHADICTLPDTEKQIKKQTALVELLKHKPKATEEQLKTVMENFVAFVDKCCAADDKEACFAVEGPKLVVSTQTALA

Row | SMILES | composite z-score [1] | z-score [2] | composite z-score [3] | composite z-score [4] | composite z-score [5] | composite z-score [6] | composite z-score [7] | composite z-score [8] | composite z-score [9] | composite z-score [10] | composite z-score [11] | composite Z-score [12] | composite z-score [13] | composite z-score [14] | composite z-score [15] | composite z-score [16] | composite z-score [17] | composite z-score [18] | composite z-score [19] | composite z-score [20]
1 | O=C1[C@H]2[C@H]3[C@H](O)[C@H](O)CC(=NOCc4ccccc4)[C@@H]3CC[C@H]2C(=O)N1C[C@@H]1CCCO1 | -0.236 | 0.189 | 0.316 | 0.583 | -0.0696 | -0.117 | -0.0553 | -0.158 | -0.126 | 0.879 | 0.0904 | -0.207 (inactive) | -0.187 | -0.0621 | -0.026 | 0.369 | 0.279 | -0.361 | 0.332 | 0.603
2 | CC(C)=CCCC(C)=CCON=C1C[C@@H](O)[C@@H](O)[C@@H]2[C@@H]3C(=O)N(C[C@@H]4CCCO4)C(=O)[C@@H]3CC[C@H]12 | 1.11 | -0.0626 | 0.957 | 0.0209 | 0.228 | -0.0783 | 0.0952 | -0.278 | 0.986 | 1.15 | 0.816 | 0.365 (inactive) | 0.121 | -0.0651 | 0.22 | 0.401 | -0.592 | 1.3 | 1.3 | 1.13
3 | COc1ccc(COC(=O)NN=C2C[C@@H](O)[C@@H](O)[C@@H]3[C@@H]4C(=O)N(c5ccc(F)cc5F)C(=O)[C@@H]4CC[C@H]23)cc1 | -0.246 | -0.107 | -0.551 | -0.252 | -0.318 | -0.169 | -0.0769 | -0.273 | -0.724 | 0.616 | 0.446 | 3.84 (inactive) | 0.0961 | -0.157 | -0.0507 | -0.181 | 0.0054 | -0.169 | -0.293 | 0.0493
4 | CO[C@H]1COC(=O)CC=C[C@H](C)COC(=O)[C@@H](C)NC(=O)CC=C[C@@H]1C | -1.45 | -1.83 | 1.54 | -1.13 | -2.44 | -0.0816 | -0.0035 | -0.137 | 0.621 | 0.13 | -0.854 | 0.842 (inactive) | -0.179 | -0.14 | -0.532 | -1.13 | 0.487 | 0.339 | 1.56 | -0.582
5 | CCCNC(=O)OC[C@H]1O[C@H](CCON=Cc2ccc(C(=O)N3[C@H](c4ccc(C)cc4)[C@@H](C)CC[C@H]3C(=O)OC)cc2)C=C[C@@H]1Oc1ccc(OC)cc1 | 0.993 | -1.85 | 0.534 | 0.263 | -0.0711 | 0.111 | -0.493 | -0.0234 | 0.943 | 0.497 | 0.315 | 0.0856 (inactive) | -0.321 | -0.172 | -0.0309 | 0.526 | 0.735 | 1.08 | 0.274 | 0.279
6 | CCCCC#C[C@@H]1C=C[C@H](Oc2cc(OC)c(OC)c(OC)c2)[C@@H](COC(=O)OCC)O1 | -0.709 | -0.548 | 0.144 | -0.659 | -0.986 | -0.124 | -0.276 | -0.158 | 0.0606 | 0.624 | 0.227 | 0.0299 (inactive) | -0.128 | -0.0907 | -0.165 | -0.642 | 0.211 | -0.25 | 0.251 | -0.0793
7 | C[C@H](ON=C1[C@H]2CCn3c(=O)n(-c4ccccc4)c(=O)n3[C@H]2[C@H](O)[C@@H]2O[C@H]12)c1cn([C@H](CO)Cc2ccccc2)nn1 | 0.345 | -2.91 | 0.605 | 1.15 | -0.444 | -0.0179 | -0.195 | 0.0637 | -0.168 | 0.104 | 0.426 | -0.285 (inactive) | -0.0788 | -0.0888 | 0.407 | 0.183 | 0.29 | 0.168 | 0.388 | 1.06
8 | CCOC(=O)[C@H](Cc1ccccc1)NC(=O)CCC1CC(OC(=O)NCCc2ccc(F)cc2)CC2(CCCC(COC(=O)NCCCN3CCCC3=O)O2)O1 (stereo not given in full) | 1.35 | -0.427 | 0.612 | 0.566 | -0.043 | -0.0222 | 0.149 | 0.0083 | 0.0166 | 0.261 | 0.468 | 0.0773 (inactive) | 0.0479 | -0.078 | 0.0851 | 0.776 | 0.129 | 1.29 | 0.294 | 1.1
9 | CCN1C(=O)[C@H]2[C@H]3[C@H](O)[C@H](O)CC(=O)[C@H]3CC[C@H]2C1=O | 0.566 | -0.693 | 0.872 | -0.123 | -0.448 | -0.0472 | 0.0278 | -0.158 | 0.161 | 0.113 | 0.234 | -0.274 (inactive) | -0.0921 | -0.0793 | 0.0164 | -0.209 | 0.0555 | 0.47 | 0.689 | 0.541
10 | CO[C@@H]1C=CCC(=O)N2CCC[C@H]2C(=O)OC[C@@H](C)C(=O)OC[C@H]1C | -0.291 | 0.189 | 0.837 | -0.759 | -1.02 | -0.0896 | -0.0362 | -0.246 | -0.0837 | -0.276 | -0.709 | 1.36 (inactive) | 0.138 | -0.0109 | -0.31 | -0.0865 | -0.176 | 0.465 | 1.05 | -1.08
11 | Cc1ccc(S(=O)(=O)n2c3ccccc3c3nnc(C(=O)c4ccccc4)nc32)cc1 | -0.463 | 3.59 | 0.563 | -0.357 | -0.367 | 0.0491 | -0.332 | -0.0926 | 0.302 | -0.306 | -0.563 | 0.0578 (inactive) | 0.12 | 0.012 | -0.141 | -0.111 | 0.246 | -0.472 | 0.261 | 0.0083
